# Experimental data from PubChem BioAssay.
# Values without a mark were called inactive. The list shows a part of the results. Active and inactive are the calls of the source. Unless noted, no stated cut-off is given here; in the data, active means inhibition above about 33%; inactive means the rest.
# Tested on: not listed separately
# Assay: compounds suppressing VP16-driven luciferase signal – cell-based, luminescence, high throughput, counter-screen for LRH-1 inverse agonist project (AID 651615)
# Conditions: Gal4-VP16 luciferase reporter cells, at 3.6 µM, stronger effect = higher value
row,Compound,inhibition
1,COc1ccc(C(=O)Nc2ccccc2C(=O)N/N=C/c2ccc(O)c(OC)c2)cc1,-41.2%
2,C[C@@H]1C[C@@H]2O[C@H]2/C=C\C=C\C(=O)Cc2c(Cl)c(O)cc(O)c2C(=O)O1,79.3% (active)
3,Cc1cccc(NC(=O)c2ccc([N+](=O)[O-])o2)c1,-13.2%
4,Cn1nccc1C(=O)NC1CCCc2c1cnn2-c1ccc(F)cc1F (centres undefined),57.1% (active)
5,CN(c1ccc2nc3ccccc3c(=O)n2n1)C1CCCCC1,18%

# Tested on: transactivating tegument protein VP16 (Human herpesvirus 1)
# Assay: compounds suppressing VP16-driven luciferase signal – cell-based, luminescence, single concentration, counter-screen for SRC2 inhibitor project (AID 652007; in the data active means inhibition above about 36%)
# Conditions: cell-based VP16 transactivation luciferase reporter, at 8.9 µM, stronger effect = higher value
row,Compound,inhibition
1,COc1ccc(C(=O)Nc2ccccc2C(=O)N/N=C/c2ccc(O)c(OC)c2)cc1,64.8% (active)
2,CCOc1cc(C(=O)N2CCc3cc(OC)c(OC)cc3C2)ccc1OC(F)F,-28%
3,CN(c1ccc2nc3ccccc3c(=O)n2n1)C1CCCCC1,50.9% (active)

# Target: Nuclear receptor coactivator 2 (Homo sapiens) (UniProt Q15596)
# Assay: inhibition of GAL4-SRC2 driven luciferase expression – cell-based, luminescence, HEK293, triplicate, confirmation (AID 652008;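 active means mean inhibition above 46.5%, the solvent-only control mean plus 3 SD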;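 further: 0% = DMSO-treated cells and 100% = Gossypol at 36 µM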)
# Conditions: HEK293 GAL4-SRC2 luciferase reporter, at 8.9 µM, stronger effect = higher value
# Sequence of Nuclear receptor coactivator 2 (Homo sapiens) (Q15596 whole entry, looked up, the tested form may be a part): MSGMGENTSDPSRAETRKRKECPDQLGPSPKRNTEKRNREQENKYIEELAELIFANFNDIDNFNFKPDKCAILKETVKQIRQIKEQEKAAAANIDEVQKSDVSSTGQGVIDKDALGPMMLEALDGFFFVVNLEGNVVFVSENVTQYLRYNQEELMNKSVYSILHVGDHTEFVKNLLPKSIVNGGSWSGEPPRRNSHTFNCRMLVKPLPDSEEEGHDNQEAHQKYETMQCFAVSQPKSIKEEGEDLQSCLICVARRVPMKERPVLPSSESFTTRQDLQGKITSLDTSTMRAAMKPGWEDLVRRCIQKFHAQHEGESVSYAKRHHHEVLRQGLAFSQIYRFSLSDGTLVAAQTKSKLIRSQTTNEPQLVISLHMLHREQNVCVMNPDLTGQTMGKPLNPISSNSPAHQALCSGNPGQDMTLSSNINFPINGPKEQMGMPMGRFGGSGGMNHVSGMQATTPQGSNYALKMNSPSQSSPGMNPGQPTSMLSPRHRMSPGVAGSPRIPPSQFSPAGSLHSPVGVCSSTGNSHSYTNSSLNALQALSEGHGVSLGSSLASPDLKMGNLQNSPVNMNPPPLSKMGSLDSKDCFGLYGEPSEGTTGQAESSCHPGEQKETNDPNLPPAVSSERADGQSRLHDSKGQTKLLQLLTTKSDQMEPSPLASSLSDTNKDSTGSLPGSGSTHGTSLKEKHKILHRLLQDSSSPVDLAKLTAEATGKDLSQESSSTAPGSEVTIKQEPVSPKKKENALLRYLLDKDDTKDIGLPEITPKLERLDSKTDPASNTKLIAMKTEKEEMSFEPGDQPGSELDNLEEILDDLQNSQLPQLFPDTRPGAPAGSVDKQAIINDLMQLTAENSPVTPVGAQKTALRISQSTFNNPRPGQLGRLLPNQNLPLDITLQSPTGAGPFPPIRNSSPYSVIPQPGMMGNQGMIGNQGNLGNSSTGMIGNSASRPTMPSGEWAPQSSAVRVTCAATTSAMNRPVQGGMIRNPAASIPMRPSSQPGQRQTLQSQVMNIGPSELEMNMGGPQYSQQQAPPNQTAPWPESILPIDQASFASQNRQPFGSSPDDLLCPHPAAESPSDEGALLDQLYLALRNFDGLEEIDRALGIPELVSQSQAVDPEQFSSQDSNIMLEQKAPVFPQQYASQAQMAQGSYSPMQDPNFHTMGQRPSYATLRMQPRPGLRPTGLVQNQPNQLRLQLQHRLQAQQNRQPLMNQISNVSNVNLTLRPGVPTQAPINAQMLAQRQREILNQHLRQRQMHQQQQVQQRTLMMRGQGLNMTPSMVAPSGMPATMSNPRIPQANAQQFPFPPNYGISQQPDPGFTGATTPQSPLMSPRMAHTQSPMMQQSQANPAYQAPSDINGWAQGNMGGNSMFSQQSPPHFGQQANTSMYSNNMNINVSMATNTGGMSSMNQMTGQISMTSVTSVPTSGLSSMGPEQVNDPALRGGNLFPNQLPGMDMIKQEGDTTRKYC
row,Compound,inhibition
1,COc1ccc(C(=O)Nc2ccccc2C(=O)N/N=C/c2ccc(O)c(OC)c2)cc1,59.3% (active)
2,CCOc1cc(C(=O)N2CCc3cc(OC)c(OC)cc3C2)ccc1OC(F)F,14.7%
3,CN(c1ccc2nc3ccccc3c(=O)n2n1)C1CCCCC1,86% (active)

# Tested on: not listed separately
# Assay: VP16-driven transactivation reporter suppression – cell-based, luminescence, HEK293, counter-screen for COUP-TFII antagonist project (AID 687007; in the data active means inhibition above about 13%)
# Conditions: HEK293 Gal4-VP16 luciferase reporter, at 8.5 µM, stronger effect = higher value
row,Compound,inhibition
1,COc1ccc(C(=O)Nc2ccccc2C(=O)N/N=C/c2ccc(O)c(OC)c2)cc1,7.03%
2,C[C@@H]1C[C@@H]2O[C@H]2/C=C\C=C\C(=O)Cc2c(Cl)c(O)cc(O)c2C(=O)O1,64.3% (active)
3,Cn1nccc1C(=O)NC1CCCc2c1cnn2-c1ccc(F)cc1F (centres undefined),-3.41%
4,CN(c1ccc2nc3ccccc3c(=O)n2n1)C1CCCCC1,64.8% (active)

# Target: COUP transcription factor 2 (Homo sapiens) (UniProt P24468)
# Assay: retest of COUP-TFII reporter suppressors – cell-based, luciferase reporter, HEK293, triplicate, confirmation (AID 687008;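 active means mean inhibition over three repeats above a set limit taken from the earlier primary screen, cut at about 38% in these data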;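 further: 100% = cells given the luciferase reporter alone without the COUP-TF2 vector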)
# Conditions: HEK293 NGFI-A luciferase reporter, luminescence; at 8.5 µM; stronger effect = higher value
# Sequence of COUP transcription factor 2 (Homo sapiens) (P24468 whole entry, looked up): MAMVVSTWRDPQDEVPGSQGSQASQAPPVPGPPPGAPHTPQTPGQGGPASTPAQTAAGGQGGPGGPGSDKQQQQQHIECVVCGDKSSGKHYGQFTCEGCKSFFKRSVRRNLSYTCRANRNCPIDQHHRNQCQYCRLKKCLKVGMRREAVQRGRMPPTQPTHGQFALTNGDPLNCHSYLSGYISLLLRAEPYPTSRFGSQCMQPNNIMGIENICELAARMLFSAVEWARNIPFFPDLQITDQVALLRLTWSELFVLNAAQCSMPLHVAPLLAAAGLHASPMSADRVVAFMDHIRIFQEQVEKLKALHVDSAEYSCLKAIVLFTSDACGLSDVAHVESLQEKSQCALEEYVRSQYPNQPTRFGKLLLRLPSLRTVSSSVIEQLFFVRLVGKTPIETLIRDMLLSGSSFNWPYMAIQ
row,Compound,inhibition
1,COc1ccc(C(=O)Nc2ccccc2C(=O)N/N=C/c2ccc(O)c(OC)c2)cc1,75.2% (active)
2,C[C@@H]1C[C@@H]2O[C@H]2/C=C\C=C\C(=O)Cc2c(Cl)c(O)cc(O)c2C(=O)O1,68% (active)
3,Cn1nccc1C(=O)NC1CCCc2c1cnn2-c1ccc(F)cc1F (centres undefined),62.2% (active)
4,CN(c1ccc2nc3ccccc3c(=O)n2n1)C1CCCCC1,87.9% (active)
